# Measurements published in PubChem BioAssay (NCI).
# Compounds without any hit were thinned out: in the full panel of roughly 83,000, 20% have a hit.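 Results are percent growth after 48 hours of single-concentration exposure. 100 means growth as in untreated cells, lower positive values show inhibition; negative values down to -100 show cell death.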 Calls of active or inactive are those of the source. The calls were made as follows: active = growth percent below 10; inactive = the rest.
# Tested on: OVCAR-4 ovarian
# Experiment: NCI-60 one-dose screen, 48 h (100 = growth as untreated, 0 = no growth, -100 = all killed)
# Settings: 10 µM unless noted
row,SMILES,growth
1,COc1ccc(-c2nc3ccc(-c4nc5ccc(N6CCN(c7ccncc7)CC6)cc5[nH]4)cc3[nH]2)cc1OC,26.5% (inactive)
2,CSc1nc(NCc2ccccc2)c(C#N)c(-c2cccc([N+](=O)[O-])c2)n1,88.5% (inactive)
3,O=C(/C=C/c1cccc(Cl)c1)c1ccc(O)c(CN2CCN(c3cc4c(cc3F)c(=O)c(C(=O)O)cn4C3CC3)CC2)c1,79.5% (inactive)
4,CC1(C)CC[C@]2(C(=O)Nc3ccccn3)CC[C@]3(C)C(=CC[C@@H]4[C@@]5(C)C/C(=C/c6cccnc6)C(=O)C(C)(C)[C@@H]5CC[C@]43C)[C@H]2C1,26.7% (inactive)
5,COC(=O)[C@]12CCC(C)(C)C[C@H]1[C@H]1C(=O)C[C@@H]3[C@@]4(C)c5c([nH]c6ccccc6c5=O)C(C)(C)[C@@H]4CC[C@@]3(C)[C@]1(C)CC2,49% (inactive)
6,CC1=CC(=NN=c2cc(C)n([O-])c(C)c2)C=C(C)[N+]1=O,78% (inactive)
7,CCC(=O)c1ccc(Cl)s1,109% (inactive)
8,Cn1c(=O)c2c(nc3n(-c4ccc(Cl)cc4Cl)c(Sc4nc(-c5ccccc5)c(C#N)c(=O)[nH]4)cn23)n(C)c1=O,-33.1% (active)

# Tested on: SK-OV-3 ovarian
# Experiment: as above
# Settings: 10 µM unless noted
row,SMILES,growth
1,COc1cccc(-c2nc3sccn3c2-c2ccnc(NCCCNS(=O)(=O)c3c(Cl)cccc3Cl)c2)c1,90.4% (inactive)
2,CC1=NN(c2nc(-c3ccc(Cl)cc3)c(C#N)c(N3CCOCC3)n2)C(=O)C1,86.6% (inactive)
3,Cc1nc2c3c(-c4ccccc4)c(-c4ccccc4)oc3ncn2n1,93% (inactive)
4,C=CC(=O)Nc1cccc(-c2nc(SC)nc(NCc3ccccc3)c2C#N)c1,72.2% (inactive)
5,N#Cc1c(N)n(CCNC(=O)c2ccccc2)c2nc3ccccc3nc12,120% (inactive)
6,C=C(C)[C@@H]1CC[C@]2(C(=O)OC)CC[C@]3(C)[C@H](CC[C@@H]4[C@@]5(C)C/C(=C/c6cccc(I)c6)C(=O)C(C)(C)[C@@H]5CC[C@]43C)[C@@H]12,93.9% (inactive)
7,Cc1c(/C=C/[N+](=O)[O-])ccc2c1[nH]c1ccccc12,114% (inactive)
8,COc1cc(/C=C/c2cc(O)c3cc(C(C)=O)c(=O)oc3c2)cc2c1O[C@]1(C)CC[C@@H](O)C(C)(C)[C@H]1C2,64.2% (inactive)
9,CCCOc1ccc2nc(NC(=O)OC)[nH]c2c1,4.92% (active)
10,COc1cc(/C=C/C(=O)c2ccc(O)c(CN3CCN(c4cc5c(cc4F)c(=O)c(C(=O)O)cn5C4CC4)CC3)c2)cc(OC)c1OC,89.2% (inactive)
11,C=CCSSc1ncnc2c1ncn2C1OC(CO)C(O)C1O (centres undefined),7.46% (active)
12,COc1cc2nc(N3CCCC3)nc(NCc3ccccc3)c2cc1OC,96% (inactive)
13,CC[C@H]1OC(=O)[C@H](C)[C@@H](O[C@H]2C[C@@](C)(OC)[C@@H](O)[C@H](C)O2)[C@H](C)[C@@H](O[C@@H]2O[C@H](C)C[C@H](N(C)C)[C@H]2O)[C@](C)(O)C[C@H](C)CN(C)[C@H](C)[C@@H](O)[C@]1(C)O,97.4% (inactive)
14,CSc1nc(NCCN2CCOCC2)c(C#N)c(-c2cccc([N+](=O)[O-])c2)n1,97.8% (inactive)
15,CC(C)c1c(C(=O)c2ccccc2)c(-c2ccccc2)c(-c2ccc(F)cc2)n1CC[C@@H](O)C[C@@H](O)CC(=O)O,84.5% (inactive)
16,N#CCCN=Nc1c(O)[nH]c2ccc([N+](=O)[O-])cc12,86% (inactive)
17,CC[C@@H]1O[C@H](O[C@@H](c2cnc[nH]2)[C@H](NC(=O)c2nc([C@H](CC(N)=O)NC[C@@H](N)C(N)=O)nc(N)c2C)C(=O)N[C@H](C)[C@H](O)[C@H](C)C(=O)N[C@@H](C(=O)NCCc2nc(-c3nc(C(=O)NCCCCN=C(N)N)cs3)cs2)[C@@H](C)O)[C@H](O[C@@H]2O[C@H](CO)[C@H](O)[C@H](OC(N)=O)[C@@H]2O)[C@H](C)[C@@H]1C,41.8% (inactive)
18,COc1cc2nc(N3CCCC3)nc(Nc3ccccc3)c2cc1OC,48.5% (inactive)
19,Nc1nc2ncc(CCNc3ccc(C(=O)O)cc3)nc2c(=O)[nH]1,115% (inactive)
20,CCCN1CCN(c2ccc3nc(-c4ccc5nc(-c6ccc(OCC)cc6)[nH]c5c4)[nH]c3c2)CC1,67.7% (inactive)
21,COc1ccc(Nc2nc(SC)nc(-c3cccc([N+](=O)[O-])c3)c2C#N)cc1,46.4% (inactive)
